Compound activity deposited in PubChem by National Center for Advancing Translational Sciences (NCATS).
Rows were chosen to be rich in hits. Some 10% of all compounds tested hit in one or more screens of this group.
HPGD inh: inhibitors of human 15-hydroxyprostaglandin dehydrogenase (HPGD); 4.3% of 150,000 active; purified HPGD, NADH fluorescence kinetic, PGE2 substrate; Potency, µM, without a hit: at the top dose activity change, negative = inhibition, hits mostly inhibitors; also: potency is read from the fitted curve at half-maximal effect
Target sequence (P15428 whole entry, looked up): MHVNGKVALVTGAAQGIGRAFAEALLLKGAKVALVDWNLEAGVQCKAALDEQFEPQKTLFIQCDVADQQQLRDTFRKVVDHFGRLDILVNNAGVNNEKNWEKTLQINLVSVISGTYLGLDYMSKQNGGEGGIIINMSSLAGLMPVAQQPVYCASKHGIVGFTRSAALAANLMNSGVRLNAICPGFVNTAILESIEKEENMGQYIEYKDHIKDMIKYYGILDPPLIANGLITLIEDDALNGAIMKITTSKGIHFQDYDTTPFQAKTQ
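20 nM HPGD preincubated 15 min at room temperature with compound in 50 mM Tris-HCl pH 8, 0.01% Tween 20. Started with 1 mM NAD+ and 30 uM prostaglandin E2; NADH fluorescence (360/450 nm) read 5 times over 30-s intervals, last minus first.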
12-hLO inh: inhibitors of human 12-lipoxygenase (ALOX12); purified 12-hLO, xylenol orange hydroperoxide absorbance; Potency, µM (series often up to 57.1 µM), inactives show top-dose activity change, negative = inhibition, usual class: inhibitors; AID 1452; 0.12% of 150,000 active; active = well fitted inhibition curve with a large enough effect; inconclusive = small, poorly fitted or top-dose-only effect; also: potency is read from the fitted curve at half-maximal effect; nearly all actives have a fitted effect of over 55% in size
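Lipoxygenase turnover measured by absorbance at 573 and 405 nm after Fe-XO development. Human 12hLO 150 nM, arachidonate 40 uM, pH 7.0 Hepes buffer with detergent; 15 min compound preincubation, 30 min reaction.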
ALDH1A1 block: blocks purified human ALDH1A1 activity. Purified ALDH1A1, NADH fluorescence, propionaldehyde substrate. P00352. 7.3% of 220,000 active. AID 1030. Potency, µM (series often up to 75.3 µM), inactives show at the top dose activity, negative = inhibition, most hits filed as inhibitors;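 also: potency is read from the fitted curve at half-maximal effect; plate controls were no enzyme wells and a reference inhibitor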
Lamin A splicing: changes lamin A minigene splicing in HeLa cells; HeLa LMNA splicing GFP/RFP minigene ratio, 48 h; Potency, µM (titrated, usually from 46.1 µM), for inactives: at the highest dose ratio change, negative = inhibition, usual class: inhibitors; 0.01% of 200,000 active; active = well fitted inhibition curve with a large enough effect in the signal ratio, with a control signal flat, not every such curve was filed as active; inconclusive = small, poorly fitted or top-dose-only effect, or effect the other way, or a change in a side signal; the % refers to the signal ratio; also: potency is read from the fitted curve at half-maximal effect
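S3 HeLa stable clones carrying a lamin A-EGFP splicing minigene plus DsRed2 were seeded at 600 cells/well in Opti-MEM with 2% FBS, pin-dosed and incubated 48 h at 37°C. Acumen cytometry (488 nm) gave the GFP/RFP total-intensity ratio.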
PNC assembly inh: perinucleolar compartment assembly inhibition | 3.1% of 140,000 active | AID 2417 | activity change (PNC), negative = inhibition, % at 10 µM | PC3M PTB-GFP, PNC prevalence imaging, 16 h; stronger effect = lower value;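 active = readout at or below -70, meaning at least 70% loss of cells showing the perinucleolar compartment, a nuclear body marking cancer cells; inconclusive = readout between -30 and a set limit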;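 also: plate controls were DMSO wells for no effect and camptothecin positive control wells for full effect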
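Compounds are pinned in duplicate onto adhered PC3M cells stably expressing GFP-tagged PTB and incubated 16 h at 37 C. Cells are then fixed, nuclei stained with Hoechst, and PNC-positive cells counted.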
* marks the source's active call; other numbers are inactive results; ? = inconclusive; nt = no result given; [ ] = another dose, or the depositor's remark. Unless noted, calls follow the shape of the dose curve; as a rule, active = well fitted inhibition curve with a large enough effect (not every such curve was filed as active); inconclusive = small, poorly fitted or top-dose-only effect, or another doubt; inactive = no such curve, though single readings can be large or run the other way. Unless noted, % is scaled to controls: 0 for no effect and ±100 for the full control effect.

SMILES	HPGD inh	12-hLO inh	ALDH1A1 block	Lamin A splicing	PNC assembly inh
Cc1cccc(NC(=O)c2ccc(N3CCCCC3)c([N+](=O)[O-])c2)n1	?	-3%	13µM*	?	26
C=CCN1C(=O)/C(=C/c2ccc(O)c(OC)c2)S/C1=N/c1nccs1	-17%	-12%	1µM*	?	-5
O=C(CS(=O)(=O)c1cccc2nsnc12)NCc1ccc(Cl)cc1	nt	nt	nt	5%[46 µM]	nt
CC1CC1C(=O)OCc1cc(=O)n2cc(Br)ccc2n1 (stereo unspecified)	-7%	-8%	-14%	9%	26
COCCOC(=O)/C(C#N)=C/c1cn(Cc2ccccc2)nc1-c1cccnc1	nt	nt	20µM*	?	nt
O=C1/C(=C/c2ccccc2O)SC(=S)N1Cc1cccnc1	2.8µM*	-1%	7.5µM*	?	73
CCN(C(=O)CSc1nc2ccccc2n1Cc1ccc(F)cc1Cl)c1ccccc1	nt	nt	nt	-7%[46 µM]	nt
O=C(NCc1ccc(Cl)cc1)C1CCN(S(=O)(=O)c2ccccc2)CC1	nt	nt	?	-2%[46 µM]	nt
COc1cccc(-n2c(CN3CCN(c4ccccc4)CC3)nc3ccc([N+](=O)[O-])cc3c2=O)c1	-13%	-4%	28µM*	?	26
COc1ccc(NC(=O)c2ccco2)cc1NC(=O)c1cccs1	-5%	7%	-10%	-21%	17
COC(=O)c1ccccc1S(=O)(=O)N(CCCN1CCOCC1)Cc1cccs1	0%	3%	?	8%	19
CN1CCC2(CC1)N=C(c1ccc(F)cc1)C(=S)N2C(=O)c1ccccc1	nt	1%	22µM*	1%	57
Clc1ccc(-c2nnc(-c3ccccc3Cl)o2)cc1	nt	-12%	?	10%	-8
CCOC(=O)/C(=C\c1cccc(O)c1)c1nc2sc(C)c(C)c2c(=O)[nH]1	7.9µM*	-13%	7.9µM*	?	?
O=C(Cn1ncc(Cl)c(Cl)c1=O)c1ccc(Cl)cc1	-8%	-5%	8.9µM*	?	-10
Cc1cccc(Nc2nnc(SCC(=O)Nc3ccccc3[N+](=O)[O-])s2)c1C	?	-6%	1.3µM*	?	65
Cc1ccc(S/C=C\C(=O)c2ccccc2)cc1	-21%	5%	20µM*	?	?
COc1ccc(/C=N/NC(=O)c2ccc(C)cc2)cc1CN1CCN(c2ccc(F)cc2)CC1	-27%	-7%	2%	3%	?
O=C(Oc1ccccc1)N1CCN(c2ccc(F)cc2)CC1	-13%	-2%	-7%	-1%	?
COc1ccccc1-n1c(-c2ccccc2)c[n+]2c1CCc1ccccc1-2	nt	nt	5%	?	nt
CCN(Cc1ccncc1)C(=O)c1ccc2c(c1)S(=O)(=O)c1ccccc1C2=O	nt	nt	?	25%[46 µM]	nt
O=C1/C(=C/c2cccnc2)SC(=S)N1Cc1ccco1	-14%	-2%[11.4 µM]	2.2µM*	nt	nt
O=c1[nH]c(=S)[nH]c2sccc12	nt	nt	?	1%[46 µM]	nt
Cc1ccc(/C=N/n2c(COc3ccccc3)n[nH]c2=S)s1	2.2µM*	2%	?	-7%[0.0737 µM]	61
CNc1nc(-c2cccnc2)nc2ccccc12	nt	nt	0%	4%	nt
SMILES	HPGD inh	12-hLO inh	ALDH1A1 block	Lamin A splicing	PNC assembly inh
O=C(CC(Nc1ccccc1)C(=O)O)c1ccccc1 (stereo unspecified)	-12%	-5%	1.8µM*	18%	7
CC(OC(=O)CN(C)S(=O)(=O)c1ccc(Cl)cc1)C(=O)Nc1ccc(N2CCOCC2)cc1 (stereo unspecified)	-6%	-3%	7%	-1%	13
CCOC(=O)c1c(-c2ccc(OCC)cc2)csc1NC(=O)CCN1C(=O)c2ccccc2C1=O	-16%	-2%	-14%	?	93
Cc1oc2ncn(C)c(=O)c2c1C(=O)N1CCN(c2cccc(C(F)(F)F)c2)CC1	nt	nt	nt	5%[46 µM]	nt
CCCc1cc2c(=O)c(-c3ccc4c(c3)OCCO4)coc2cc1OS(C)(=O)=O	-19%	-3%	?	?	?
CC(C)Cn1c(CN(C)Cc2ccccc2)nc2c1c(=O)n(C)c(=O)n2C	3%	-2%	3%	?	?
